Laboratory results: PubChem BioAssay (Tox21)
Several values for one entry are separate records, joined by “and”; a condition that tells them apart may be missing. Equal entries are not always repeated. Results filed as inconclusive are left out. Where a call stands in place of a potency, no number is given. Activity calls are given as the source filed them. Unless noted, the call rests on the fitted dose curve; in most records, active means well fitted curve in the direction sought with a large enough effect in the repeat runs; inconclusive means weak or mixed curves; inactive means no such curve, though single readings can be large; an effect the other way counts as inactive or inconclusive.

Key:
[1] = qHTS assay to identify small molecule antagonists of the estrogen related receptor (ERR) signaling pathway - cell viability counter screen (AID 1224818);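 further: series mostly up to about 46 µM; viability measured after 17.5 h of compound exposure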
Outline: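 Multiplexed counter screen to separate cytotoxic compounds from true ERR modulators. ERR cells received DMSO-dissolved compounds after a 6 h pre-incubation, were exposed 17.5 h at 37 C, then assayed with CellTiter-Fluor fluorescence.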

[2] = qHTS assay to identify small molecule antagonists of the estrogen related receptor signaling pathway with the pleiotropic PPARgamma coactivator (PGC) cell viability counter screen (AID 1224822; further: series mostly up to about 46 µM)
Outline: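 Cells: PGC/ERR, 2,000/well, 1536-well format. Pre-incubation 6 h, 37 C/5% CO2. Compound exposure 17.5 h, 37 C. Detection: CellTiter-Fluor, 30 min, fluorescence.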

[3] = qHTS assay to identify small molecule agonists of the RXR signaling pathway - cell viability counter screen (AID 1159529); further: nearly all actives have a fitted effect of over 50% in size; further: potency means the concentration at half of the fitted maximal effect
Outline: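 Tox21 10K compounds were tested for cytotoxicity against GeneBLAzer RXR-alpha HEK 293T cells grown in 2% charcoal-stripped FBS. Exposure lasted 16 hr at 37 C, 5% CO2; viability read by CellTiter-Glo luminescence.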

[4] = qHTS assay to identify small molecule antagonists of the retinoid acid receptor (RAR) signaling pathway - cell viability counter screen (AID 1159551); further: nearly all actives have a fitted effect of over 35% in size; further: potency means the concentration at half of the fitted maximal effect
Outline: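 Luminescent ATP quantitation (CellTiter-Glo) gave cell viability in C3RL4 cells exposed to test chemicals for 6 h at 37 C alongside 1 uM final retinol.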

[5] = qHTS assay to identify small molecule antagonists of the retinoic acid receptor (RAR) signaling pathway (AID 1159552; further: nearly all actives have a fitted effect of over 50% in size; further: potency means the concentration at half of the fitted maximal effect)
Outline: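 Overnight-plated C3RL4 reporter cells get compound, then retinol to 1 uM final; plates sit 6 hr at 37 C, 5% CO2. A luciferase reagent is added and light output recorded after 30 min at room temperature.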

[6] = qHTS assay to identify small molecule agonists of the retinoic acid receptor (RAR) signaling pathway (AID 1159553); further: potency means the concentration at half of the fitted maximal effect
Outline: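 Luminescence from a RARE-driven luciferase reporter in C3RL4 cells served as the read-out, measured after 30 min with detection reagent at room temperature. Compounds in DMSO were applied for 6 hr at 37 C following overnight seeding.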

[7] = qHTS assay to identify small molecule antagonists of the estrogen related receptor (ERR) signaling pathway from Tox21 library - cell viability counter screen (AID 1224834); further: nearly all actives have a fitted effect of over 30% in size; further: potency means the concentration at half of the fitted maximal effect
Outline: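 Fluorescence from CellTiter-Fluor gives the viability read-out, taken 30 min after reagent addition. Before that, ERR cells seeded 6 h earlier were incubated with compounds for 17.5 h at 37 C.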

[8] = target: Luciferin 4-monooxygenase (Photinus pyralis) (UniProt P08659); experiment: qHTS assay to identify small molecule inhibitors of firefly luciferase (AID 1224835); further: nearly all actives have a fitted effect of over 25% in size; further: potency means the concentration at half of the fitted maximal effect
Chain of Luciferin 4-monooxygenase (Photinus pyralis) (P08659 whole entry, looked up): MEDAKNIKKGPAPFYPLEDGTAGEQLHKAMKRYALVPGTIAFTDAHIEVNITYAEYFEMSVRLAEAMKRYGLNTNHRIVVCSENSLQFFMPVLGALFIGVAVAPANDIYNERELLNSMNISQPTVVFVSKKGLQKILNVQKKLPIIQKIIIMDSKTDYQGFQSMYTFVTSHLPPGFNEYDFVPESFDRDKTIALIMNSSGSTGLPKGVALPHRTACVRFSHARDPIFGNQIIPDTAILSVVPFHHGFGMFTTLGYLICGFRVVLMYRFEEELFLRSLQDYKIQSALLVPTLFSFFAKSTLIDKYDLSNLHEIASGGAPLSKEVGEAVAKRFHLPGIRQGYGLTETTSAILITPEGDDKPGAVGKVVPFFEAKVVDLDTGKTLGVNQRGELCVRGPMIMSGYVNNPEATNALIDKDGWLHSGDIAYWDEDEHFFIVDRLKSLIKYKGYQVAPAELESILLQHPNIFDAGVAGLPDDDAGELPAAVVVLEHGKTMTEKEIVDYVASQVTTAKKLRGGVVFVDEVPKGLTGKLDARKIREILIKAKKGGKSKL
Outline: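 Biochemical qHTS: compounds run as interplate titrations against purified firefly enzyme, with D-luciferin and ATP each at its KM concentration. Light output recorded by CCD imaging.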

[9] = qHTS assay to identify small molecule agonists of the constitutive androstane receptor (CAR) signaling pathway - cell viability counter screen (AID 1224836); further: nearly all actives have a fitted effect of over 45% in size; further: potency means the concentration at half of the fitted maximal effect
Outline: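 Fluorescence from CellTiter-Fluor indicates live cells after 23 h exposure. The human hepatoma line expresses hCAR and a CYP2B6-2.2kb reporter. Incubation medium contains 0.75 uM PK11195 (final).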

[10] = qHTS assay to identify small molecule antagonists of the constitutive androstane receptor (CAR) signaling pathway - cell viability counter screen (AID 1224837); further: nearly all actives have a fitted effect of over 45% in size; further: potency means the concentration at half of the fitted maximal effect
Outline: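 HepG2-CYP2B6-hCAR cells, 2500/well, 4 hr pre-incubation; compound titration, 15 conc.; CITCO 50 nM final; 23 hr, 37 C/5% CO2; CellTiter-Fluor, fluorescence intensity.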

[11] = qHTS assay to identify small molecule antagonists of the estrogen related receptor signaling pathway with the pleiotropic PPARgamma coactivator (PGC) from Tox21 10K library - cell viability counter screen (AID 1224840; active means well fitted cell-killing curve with a large enough effect in the repeat runs, not every such curve was filed as active; further: nearly all actives have a fitted effect of over 40% in size; further: potency means the concentration at half of the fitted maximal effect)
Outline: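 PGC/ERR cells, 2,000/well; 6 h pre-incubation 37 C/5% CO2; cpd in DMSO via pin tool; 17.5 h 37 C; CellTiter-Fluor, 30 min; fluorescence.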

[12] = target: Thyrotropin receptor (Homo sapiens) (UniProt P16473); experiment: qHTS assay to identify small molecule agonists of the thyroid stimulating hormone receptor (TSHR) signaling pathway (AID 1224843; calls by dose curve; further: nearly all actives have a fitted effect of over 45% in size; further: potency means the concentration at half of the fitted maximal effect)
Chain of Thyrotropin receptor (Homo sapiens) (P16473 whole entry, looked up): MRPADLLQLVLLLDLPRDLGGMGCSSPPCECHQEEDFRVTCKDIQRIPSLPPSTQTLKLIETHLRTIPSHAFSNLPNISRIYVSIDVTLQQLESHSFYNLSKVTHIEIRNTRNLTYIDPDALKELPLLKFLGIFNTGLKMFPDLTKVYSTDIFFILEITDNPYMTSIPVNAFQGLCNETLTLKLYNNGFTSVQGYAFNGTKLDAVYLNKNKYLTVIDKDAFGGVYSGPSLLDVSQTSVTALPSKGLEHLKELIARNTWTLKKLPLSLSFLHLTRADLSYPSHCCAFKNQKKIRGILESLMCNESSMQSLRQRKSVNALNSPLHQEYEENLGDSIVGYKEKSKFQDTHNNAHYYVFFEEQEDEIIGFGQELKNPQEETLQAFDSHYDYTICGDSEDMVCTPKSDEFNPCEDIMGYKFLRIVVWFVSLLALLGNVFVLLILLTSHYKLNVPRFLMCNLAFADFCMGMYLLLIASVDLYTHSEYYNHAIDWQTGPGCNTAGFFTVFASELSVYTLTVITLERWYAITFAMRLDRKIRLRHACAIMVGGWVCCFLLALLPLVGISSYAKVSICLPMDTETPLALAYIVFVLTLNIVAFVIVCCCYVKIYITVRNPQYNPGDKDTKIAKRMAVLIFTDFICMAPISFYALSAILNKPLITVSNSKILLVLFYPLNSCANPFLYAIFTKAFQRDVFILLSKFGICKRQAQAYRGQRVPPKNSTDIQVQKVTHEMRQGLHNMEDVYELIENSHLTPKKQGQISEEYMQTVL
Outline: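 Steps: seed 800 TSHR-HEK293 cells per well; add test compound and hold 30 min at ambient temperature; dispense cAMP-d2 then anti-cAMP cryptate; incubate 1 h at ambient; measure fluorescence intensity.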

[13] = target: Nuclear receptor subfamily 1 group I member 3 (Homo sapiens) (UniProt Q14994); experiment: qHTS assay to identify small molecule antagonists of the constitutive androstane receptor (CAR) signaling pathway (AID 1224838);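 further: HepG2 cells stably expressing hCAR with CYP2B6 luciferase reporter stimulated by CITCO; nearly all actives have a fitted effect of over 40% in size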; further: potency means the concentration at half of the fitted maximal effect
Chain of Nuclear receptor subfamily 1 group I member 3 (Homo sapiens) (Q14994 whole entry, looked up): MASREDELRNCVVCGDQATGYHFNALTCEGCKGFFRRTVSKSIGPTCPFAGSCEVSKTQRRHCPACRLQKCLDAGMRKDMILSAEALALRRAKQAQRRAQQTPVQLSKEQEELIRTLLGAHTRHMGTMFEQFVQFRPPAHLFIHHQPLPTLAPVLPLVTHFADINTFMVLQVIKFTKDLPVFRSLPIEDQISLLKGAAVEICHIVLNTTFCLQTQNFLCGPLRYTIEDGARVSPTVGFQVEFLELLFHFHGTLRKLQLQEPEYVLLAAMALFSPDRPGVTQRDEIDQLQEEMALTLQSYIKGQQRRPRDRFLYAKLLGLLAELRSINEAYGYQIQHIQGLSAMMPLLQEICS
Outline: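 HepG2-CYP2B6-hCAR cells; 4 h pre-incubation; cpd (15 conc) + CITCO 50 nM final; 24 h, 37 C/5% CO2; ONE-Glo, luminescence.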

[14] = target: Nuclear receptor subfamily 1 group I member 3 (Homo sapiens) (UniProt Q14994); experiment: qHTS assay to identify small molecule agonists of the constitutive androstane receptor (CAR) signaling pathway (AID 1224839); further: nearly all actives have a fitted effect of over 15% in size; further: potency means the concentration at half of the fitted maximal effect
Outline: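 Stable hCAR/CYP2B6-2.2kb HepG2 line in DMEM with 10% FBS; compounds (15 concentrations) and 0.75 uM PK11195 final, 24 h at 37 C/5% CO2, then ONE-Glo luminescence after 30 min.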

[15] = qHTS assay to identify small molecule antagonists of the estrogen related receptor signaling pathway with the pleiotropic PPARgamma coactivator (PGC) from Tox21 10K library (AID 1224841; call rule not given here; further: actives are mostly falling curves and most rising ones were filed inactive; nearly all actives have a fitted effect of over 50% in size; further: potency means the concentration at half of the fitted maximal effect)
Outline: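 PGC/ERR cell line, 2,000 cells/well; 6 h pre-incubation 37 C/5% CO2; compounds (DMSO) pinned in; 18 h, 37 C; One-Glo, 30 min RT; luminescence.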

[16] = qHTS assay to identify small molecule agonists of the estrogen related receptor signaling pathway with the pleiotropic PPARgamma coactivator (PGC) from Tox21 10K library (AID 1224842); further: nearly all actives have a fitted effect of over 15% in size
Outline: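 PGC/ERR reporter cell line, 2,000 cells per well, incubated 6 h at 37 C before 23 nL compound in DMSO was added. After 18 h at 37 C, One-Glo luminescence read following 30 min at room temperature.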

| SMILES | outcome [1] | outcome [2] | Potency [3] | Potency [4] | Potency [5] | Potency [6] | Potency [7] | Potency [8] | Potency [9] | Potency [10] | Potency [11] | Potency [12] | Potency [13] | Potency [14] | Potency [15] | Potency [16] |
| --- | --- | --- | --- | --- | --- | --- | --- | --- | --- | --- | --- | --- | --- | --- | --- | --- |
| O=C(O)CCCOc1ccc(Cl)cc1Cl | inactive | inactive |  |  |  |  |  |  |  |  |  |  |  |  |  |  |
| N#CC(C#N)=Cc1ccc(O)c(O)c1 | inactive | inactive |  |  |  |  |  |  |  |  |  |  |  |  |  |  |
| CCOC(=O)NC(O)C(Cl)(Cl)Cl (stereo not drawn) |  |  | inactive | inactive | inactive | inactive | inactive | inactive | inactive | inactive | inactive | inactive |  |  |  |  |
| O=C(N/N=C/c1ccc([N+](=O)[O-])o1)c1cc([N+](=O)[O-])cc([N+](=O)[O-])c1O |  |  | inactive | inactive | inactive |  | 11.9 µM (active) | 21.9 µM (active) | 11.9 µM (active) | 10.6 µM (active) | 11.9 µM (active) | inactive | inactive | 15 µM (active) |  |  |
| CCCN(CCOc1c(Cl)cc(Cl)cc1Cl)C(=O)n1ccnc1 |  |  | inactive | inactive | inactive | inactive |  | inactive | inactive |  |  |  | inactive | 54.5 µM (active) | 55.6 µM (active) and 27.3 µM (active) | inactive |
| CCc1cnc(C2=NC(C)(C(C)C)C(=O)N2)c(C(=O)O)c1 (stereo not drawn) |  |  | inactive | inactive | inactive | inactive | inactive | inactive | inactive | inactive | inactive | inactive | inactive |  |  |  |
| CC(C)c1ccc(NC(=O)N(C)C)cc1 |  |  | inactive | inactive | inactive | 13.7 µM (active) |  | 71 µM (active) | inactive | inactive |  | inactive | inactive | 48.5 µM (active) | inactive |  |
| C[CH2][Hg][S]c1ccccc1C(=O)O |  |  | 1.23 µM (active) and 1.51 µM (active) | 13.7 µM (active) and 18.8 µM (active) | 1.93 µM (active) and 2.66 µM (active) |  | 6.86 µM (active) and 9.44 µM (active) |  | 19.3 µM (active) and 11.9 µM (active) | 12.2 µM (active) and 7.5 µM (active) | 4.33 µM (active) and 11.9 µM (active) | inactive | 12.2 µM (active) and 6.68 µM (active) |  | inactive |  |
| NC(=S)c1c(Cl)cccc1Cl |  |  | inactive | inactive | inactive | inactive | inactive | inactive | inactive | inactive |  | inactive |  |  |  |  |
| CN1CC[C@]23c4c5ccc(O)c4O[C@H]2[C@@H](O)CC[C@H]3[C@H]1C5 |  |  | inactive | inactive | inactive |  | inactive | inactive | inactive | inactive | inactive |  | inactive | inactive |  |  |
| NNCCO |  |  | inactive | inactive | inactive | inactive | inactive | inactive | inactive | inactive | inactive | inactive |  |  | inactive | inactive |
| COc1ccc(C(=O)c2c(C)n(CCN3CCOCC3)c3ccccc23)cc1 |  |  | inactive | inactive | inactive | inactive |  | inactive | inactive | inactive |  |  |  |  | inactive |  |
| CCOP(=O)(SC(C)CC)N1CCSC1=O (stereo not drawn) |  |  | inactive | inactive | inactive | inactive | inactive | inactive | inactive | inactive | inactive | inactive |  | inactive |  |  |
| CCCN(CCC)C(=O)Cc1c(-c2ccc(Cl)cc2)nc2ccc(Cl)cn12 |  |  | inactive | inactive | inactive | inactive |  |  | inactive | inactive |  | inactive | inactive |  |  |  |
| Cc1cnc(C2=NC(C)(C(C)C)C(=O)N2)c(C(=O)O)c1 (stereo not drawn) |  |  | inactive | inactive | inactive | inactive | inactive | inactive | inactive | inactive | inactive | inactive |  |  |  |  |
| C[N+](C)(C)CC1CO1 (stereo not drawn) |  |  | inactive | inactive | inactive | inactive | inactive | inactive | inactive | inactive | inactive | inactive |  |  |  |  |
| Cc1ncc(C[n+]2csc(CCO)c2C)c(N)n1 |  |  | inactive | inactive | inactive | inactive | inactive |  | inactive | inactive | inactive | inactive | inactive | inactive |  |  |
| O=C(NC(=O)c1cc(F)c(F)cc1Cl)Nc1cc(F)ccc1N1CCC(C(=O)O)CC1 |  |  | inactive | inactive | inactive | inactive | inactive | inactive | inactive | inactive | inactive | inactive |  |  |  |  |
| CC(Oc1cccc(Cl)c1)C(=O)O (stereo not drawn) |  |  | inactive | inactive | inactive | inactive | inactive | inactive | inactive | inactive | inactive | inactive | inactive |  |  |  |
| CCCSP(=S)(OCC)Oc1ccc(SC)cc1 (stereo not drawn) |  |  | inactive | inactive | inactive |  | inactive | inactive | inactive | inactive | inactive | 19.3 µM (active) | inactive | 21.7 µM (active) | inactive |  |
| N#CC1(N=NC2(C#N)CCCCC2)CCCCC1 |  |  | inactive | inactive | inactive | inactive | inactive | inactive | inactive | inactive |  |  | inactive |  | inactive |  |
| CON(C)C(=O)Nc1ccc(Cl)cc1 |  |  | inactive | inactive | inactive |  | inactive | inactive | inactive | inactive | inactive | inactive |  |  |  |  |
